# In the supplement of paper PMC10037445:
# ± gives the standard deviation of the averaged measurements. Over roughly 2,900 compounds, “NF-kB SEAP reporter activity, fold change vs agonist alone” has its median near 0.99; the highest 2% begin near 2.6. The sample holds the highest values, similar compounds and a random draw of the others, so the mix is not that of the screen.
# Key:
# RAW-Dual [1] = assay: NF-kB SEAP reporter activity, fold change vs agonist alone; higher = enhanced NF-kB activity
# Outline: (§1)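 Cytotoxic wells were those whose IncuCyte confluency was below 70% of agonist controls in both mask sets. The cells were RAW-Dual macrophages at 50,000 cells/well in DMEM on 384-well plates, dosed with 50 nL of library stock by pin tool, stimulated with a PRR agonist 1 h later, and kept at 37 °C, 5% CO2 for 20 hours. IRF and NF-κB reporter activity, as fold change over agonist-alone wells, came from supernatant read by QuantiLuc luminescence and QuantiBlue absorbance, respectively.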
# RAW-Dual [2] = assay: NF-kB SEAP reporter activity, fold change vs agonist alone; cytotoxicity flag (confluency mask): not cytotoxic; higher = enhanced NF-kB activity
# Outline: as §1
# RAW-Dual [3] = assay: NF-kB SEAP reporter activity, fold change vs agonist alone; cytotoxicity flag (confluency mask): cytotoxic (confluency <70% of control); higher = enhanced NF-kB activity
# Outline: as §1
# [4] = library stock concentration (final ~1000-fold dilution): 10 mM, cytotoxicity flag (confluency mask): not cytotoxic, agonist: Imiquimod (TLR7) […]
# [5] = library stock concentration (final ~1000-fold dilution): 10 mM, cytotoxicity flag (confluency mask): not cytotoxic, agonist: MPLA (TLR4) […]
# [6] = agonist: ODN 1826 (TLR9) 0.5 ug/mL
# [7] = agonist: Pam2CSK4 (TLR2/6) 0.1 ug/mL
# [8] = agonist: Pam3CSK4 (TLR2/1) 0.1 ug/mL
# [9] = library stock concentration (final ~1000-fold dilution): 10 mM water, cytotoxicity flag (confluency mask): not cytotoxic, agonist: Imiquimod (TLR7) […]
# [10] = library stock concentration (final ~1000-fold dilution): 10 mM water, cytotoxicity flag (confluency mask): not cytotoxic, agonist: MPLA (TLR4) […]
# [11] = library stock concentration (final ~1000-fold dilution): 10 mM, cytotoxicity flag (confluency mask): cytotoxic (confluency <70% of control), agonist: Imiquimod (TLR7) […]
# [12] = library stock concentration (final ~1000-fold dilution): 10 mM, cytotoxicity flag (confluency mask): cytotoxic (confluency <70% of control), agonist: MPLA (TLR4) […]
smiles,measurement,setting,value
CC(C)CC(=O)NC(C(=O)NC(C(=O)NC(CC(C)C)C(O)CC(=O)NC(C)C(=O)NC(CC(C)C)C(O)CC(=O)O)C(C)C)C(C)C (centres undefined),NF-kB SEAP reporter activity,RAW-Dual [1]; [4],1.01
same,NF-kB SEAP reporter activity,RAW-Dual [1]; [5],1
CC(C)CC(=O)NC(C(=O)NC(C(=O)NC(CC(C)C)C(O)CC(=O)NC(C)C(=O)NC(CC(C)C)C(O)CC(=O)O)C(C)C)C(C)C (centres undefined) (library stock concentration (final ~1000-fold dilution): 10 mM),NF-kB SEAP reporter activity,RAW-Dual [2]; agonist: LPS (TLR4) 0.1 ug/mL,0.983
same,NF-kB SEAP reporter activity,RAW-Dual [2]; [6],0.596
same,NF-kB SEAP reporter activity,RAW-Dual [2]; [7],1
same,NF-kB SEAP reporter activity,RAW-Dual [2]; [8],0.967
CCOCc1nc2c(N)nc3ccccc3c2n1CC(C)(C)O,NF-kB SEAP reporter activity,"RAW-Dual [1]; library stock concentration (final ~1000-fold dilution): 3.2 mM, cytotoxicity flag (confluency mask): not cytotoxic, agonist: Imiquimod (TLR7) […]",1.27
same,NF-kB SEAP reporter activity,"RAW-Dual [1]; library stock concentration (final ~1000-fold dilution): 3.2 mM, cytotoxicity flag (confluency mask): not cytotoxic, agonist: MPLA (TLR4) […]",2.17
CCOCc1nc2c(N)nc3ccccc3c2n1CC(C)(C)O (library stock concentration (final ~1000-fold dilution): 3.2 mM),NF-kB SEAP reporter activity,RAW-Dual [2]; agonist: LPS (TLR4) 0.1 ug/mL,3.55
same,NF-kB SEAP reporter activity,RAW-Dual [2]; [6],1.69
same,NF-kB SEAP reporter activity,RAW-Dual [2]; [7],0.415
same,NF-kB SEAP reporter activity,RAW-Dual [2]; [8],0.673
CC(=O)NC1C(NC(=N)N)C=C(C(=O)O)OC1C(O)C(O)CO (centres undefined),NF-kB SEAP reporter activity,RAW-Dual [1]; [9],0.917
same,NF-kB SEAP reporter activity,RAW-Dual [1]; [10],1.03
CC(=O)NC1C(NC(=N)N)C=C(C(=O)O)OC1C(O)C(O)CO (centres undefined) (library stock concentration (final ~1000-fold dilution): 10 mM water),NF-kB SEAP reporter activity,RAW-Dual [2]; agonist: LPS (TLR4) 0.1 ug/mL,1.37
same,NF-kB SEAP reporter activity,RAW-Dual [2]; [6],1.17
same,NF-kB SEAP reporter activity,RAW-Dual [2]; [7],1.19
same,NF-kB SEAP reporter activity,RAW-Dual [2]; [8],1.07
CC1CN(CC(=O)Nc2ccc3c(c2)Cc2cccc(-c4cc(=O)cc(N5CCOCC5)o4)c2S3)CC(C)O1 (centres undefined),NF-kB SEAP reporter activity,RAW-Dual [1]; [4],1.54
same,NF-kB SEAP reporter activity,RAW-Dual [1]; [5],2.82
O=c1cc(-c2cccc3c2Sc2ccccc2S3)oc(N2CCOCC2)c1 (library stock concentration (final ~1000-fold dilution): 10 mM),NF-kB SEAP reporter activity,RAW-Dual [2]; agonist: LPS (TLR4) 0.1 ug/mL,2.66
same,NF-kB SEAP reporter activity,RAW-Dual [2]; [6],0.715
same,NF-kB SEAP reporter activity,RAW-Dual [2]; [7],0.748
same,NF-kB SEAP reporter activity,RAW-Dual [2]; [8],0.948
O=c1cc(-c2cccc3c2Sc2ccccc2S3)oc(N2CCOCC2)c1,NF-kB SEAP reporter activity,RAW-Dual [1]; [4],1.04
same,NF-kB SEAP reporter activity,RAW-Dual [1]; [5],2.17
CC1CN(CC(=O)Nc2ccc3c(c2)Cc2cccc(-c4cc(=O)cc(N5CCOCC5)o4)c2S3)CC(C)O1 (centres undefined) (library stock concentration (final ~1000-fold dilution): 10 mM),NF-kB SEAP reporter activity,RAW-Dual [2]; agonist: LPS (TLR4) 0.1 ug/mL,5.33
same,NF-kB SEAP reporter activity,RAW-Dual [2]; [6],0.922
same,NF-kB SEAP reporter activity,RAW-Dual [2]; [7],1.36
same,NF-kB SEAP reporter activity,RAW-Dual [2]; [8],1.99
CNC(=O)C(Cc1c[nH]c2ccccc12)NC(=O)C(CC(=O)NO)CC(C)C (centres undefined) (library stock concentration (final ~1000-fold dilution): 10 mM),NF-kB SEAP reporter activity,RAW-Dual [2]; agonist: LPS (TLR4) 0.1 ug/mL,0.932
same,NF-kB SEAP reporter activity,RAW-Dual [2]; [6],0.999
same,NF-kB SEAP reporter activity,RAW-Dual [2]; [7],1.03
same,NF-kB SEAP reporter activity,RAW-Dual [2]; [8],1.01
CNC(=O)C(Cc1c[nH]c2ccccc12)NC(=O)C(CC(=O)NO)CC(C)C (centres undefined),NF-kB SEAP reporter activity,RAW-Dual [1]; [4],1.04
same,NF-kB SEAP reporter activity,RAW-Dual [1]; [5],1.23
CN1C2CCCC1CC(NC(=O)c1nn(C)c3ccccc13)C2.Cl (centres undefined),NF-kB SEAP reporter activity,RAW-Dual [1]; [9],0.874
same,NF-kB SEAP reporter activity,RAW-Dual [1]; [10],1
CN1C2CCCC1CC(NC(=O)c1nn(C)c3ccccc13)C2.Cl (centres undefined) (library stock concentration (final ~1000-fold dilution): 10 mM water),NF-kB SEAP reporter activity,RAW-Dual [2]; agonist: LPS (TLR4) 0.1 ug/mL,1.2
same,NF-kB SEAP reporter activity,RAW-Dual [2]; [6],1.06
same,NF-kB SEAP reporter activity,RAW-Dual [2]; [7],1.04
same,NF-kB SEAP reporter activity,RAW-Dual [2]; [8],1.11
CC1(C)CCC2(NC(=O)C(C)(F)F)CCC3(C)C(C(=O)C=C4C5(C)C=C(C#N)C(=O)C(C)(C)C5CCC43C)C2C1 (centres undefined),NF-kB SEAP reporter activity,RAW-Dual [1]; [11],0.14 ± 0.006
same,NF-kB SEAP reporter activity,RAW-Dual [1]; [12],0.254 ± 0.0072
CC1(C)CCC2(NC(=O)C(C)(F)F)CCC3(C)C(C(=O)C=C4C5(C)C=C(C#N)C(=O)C(C)(C)C5CCC43C)C2C1 (centres undefined) (library stock concentration (final ~1000-fold dilution): 10 mM),NF-kB SEAP reporter activity,RAW-Dual [3]; agonist: LPS (TLR4) 0.1 ug/mL,0.358 ± 0.053
same,NF-kB SEAP reporter activity,RAW-Dual [3]; [6],0.173 ± 0.0087
same,NF-kB SEAP reporter activity,RAW-Dual [3]; [7],0.0759 ± 0.018
same,NF-kB SEAP reporter activity,RAW-Dual [3]; [8],0.163 ± 0.0017
C=CC(C)(/C=C/c1ccc(O)cc1)CCC=C(C)C (centres undefined),NF-kB SEAP reporter activity,RAW-Dual [1]; [4],1.1
same,NF-kB SEAP reporter activity,RAW-Dual [1]; [5],1.12
C=CC(C)(/C=C/c1ccc(O)cc1)CCC=C(C)C (centres undefined) (library stock concentration (final ~1000-fold dilution): 10 mM),NF-kB SEAP reporter activity,RAW-Dual [2]; agonist: LPS (TLR4) 0.1 ug/mL,0.878
same,NF-kB SEAP reporter activity,RAW-Dual [2]; [6],1.02
same,NF-kB SEAP reporter activity,RAW-Dual [2]; [7],0.934
same,NF-kB SEAP reporter activity,RAW-Dual [2]; [8],1.16
C=CCNC1=C2CC(C)CC(OC)C(O)C(C)/C=C(\C)C(OC(N)=O)C(OC)/C=C\C=C(/C)C(=O)NC(=CC1=O)C2=O (centres undefined) (library stock concentration (final ~1000-fold dilution): 10 mM),NF-kB SEAP reporter activity,RAW-Dual [3]; agonist: LPS (TLR4) 0.1 ug/mL,0.289
same,NF-kB SEAP reporter activity,RAW-Dual [3]; [6],0.221
same,NF-kB SEAP reporter activity,RAW-Dual [3]; [7],0.0862
same,NF-kB SEAP reporter activity,RAW-Dual [3]; [8],0.182
C=CCNC1=C2CC(C)CC(OC)C(O)C(C)/C=C(\C)C(OC(N)=O)C(OC)/C=C\C=C(/C)C(=O)NC(=CC1=O)C2=O (centres undefined),NF-kB SEAP reporter activity,RAW-Dual [1]; [11],0.313
same,NF-kB SEAP reporter activity,RAW-Dual [1]; [12],0.516
COc1ccc2c(c1)c(C1=C(c3c[nH]c4ccccc34)C(=O)NC1=O)cn2CCCN(C)C (library stock concentration (final ~1000-fold dilution): 10 mM),NF-kB SEAP reporter activity,RAW-Dual [3]; agonist: LPS (TLR4) 0.1 ug/mL,1.23
same,NF-kB SEAP reporter activity,RAW-Dual [3]; [6],0.346
same,NF-kB SEAP reporter activity,RAW-Dual [3]; [7],1.25
same,NF-kB SEAP reporter activity,RAW-Dual [3]; [8],1.82
CN1CCN(c2nc(C3=C(c4c[nH]c5ccccc45)C(=O)NC3=O)c3ccccc3n2)CC1,NF-kB SEAP reporter activity,RAW-Dual [1]; [11],2.99
same,NF-kB SEAP reporter activity,RAW-Dual [1]; [12],2.19
CN(C)CCCn1cc(C2=C(c3c[nH]c4ccccc34)C(=O)NC2=O)c2ccccc21 (library stock concentration (final ~1000-fold dilution): 10 mM),NF-kB SEAP reporter activity,RAW-Dual [3]; agonist: LPS (TLR4) 0.1 ug/mL,0.346
same,NF-kB SEAP reporter activity,RAW-Dual [3]; [6],0.491
same,NF-kB SEAP reporter activity,RAW-Dual [3]; [7],0.833
same,NF-kB SEAP reporter activity,RAW-Dual [3]; [8],0.564
CN1CCN(c2nc(C3=C(c4c[nH]c5ccccc45)C(=O)NC3=O)c3ccccc3n2)CC1 (library stock concentration (final ~1000-fold dilution): 10 mM),NF-kB SEAP reporter activity,RAW-Dual [3]; agonist: LPS (TLR4) 0.1 ug/mL,2.03
same,NF-kB SEAP reporter activity,RAW-Dual [3]; [6],1.29
same,NF-kB SEAP reporter activity,RAW-Dual [3]; [7],1.84
same,NF-kB SEAP reporter activity,RAW-Dual [3]; [8],3.14
